Sfp inh = blocks B. subtilis Sfp PPTase activity | Potency, µM, for inactives: largest response in the series, negative = inhibition, hits mostly inhibitors | actives 3.5% (n = 310,000) | Biochemical Sfp PPTase activity, qHTS | Q9F4F7;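 further: the enzyme is Sfp with the accession as filed and its product quenches rhodamine fluorescence; 0% = enzyme reaction without inhibitor and -100% = no enzyme wells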
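Fluorescence-quenching assay with 15 nM Sfp, 5 uM rhodamine-CoA and 12.5 uM BHQ-2-labelled ybbR peptide in pH 7.6 Hepes/MgCl2 buffer. Enzyme was pre-incubated with compound for 15 min at room temperature. Rate was taken from the 30-min fluorescence change (525/598 nm).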
G9a block = G9a (human) methyltransferase inhibition. G9a H3K9 monomethylation, AlphaScreen, 2 h. AID 504332. Q96KQ7. Potency, µM (series often up to 102 µM), without a hit: at the top dose activity, negative = inhibition, actives largely listed as inhibitors. actives 8.8% (n = 350,000); further: on the % scale 0 is the no-effect control and ±100 the full control effect; nearly all actives have a fitted effect of over 75% in size
Target sequence (Q96KQ7 913-1193 limits assumed): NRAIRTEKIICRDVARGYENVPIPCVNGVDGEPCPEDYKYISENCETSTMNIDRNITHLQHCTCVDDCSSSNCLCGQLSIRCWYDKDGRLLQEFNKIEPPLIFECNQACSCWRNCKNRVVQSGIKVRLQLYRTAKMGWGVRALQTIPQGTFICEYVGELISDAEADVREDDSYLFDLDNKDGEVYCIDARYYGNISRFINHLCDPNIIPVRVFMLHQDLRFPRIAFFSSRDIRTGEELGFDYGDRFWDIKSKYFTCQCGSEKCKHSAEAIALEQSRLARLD
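G9a (20 nM) was preincubated 15 min with compound, then reacted 2 h at room temperature with 500 nM biotin-H3K9 peptide and 20 µM SAM. Monomethyl-H3K9 detected by AlphaScreen using anti-H3K9me1 antibody.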
JMJD2A Tudor = inhibitors of human JMJD2A Tudor domain | actives 4.4% (n = 390,000) | AID 504339 | O75164 | Potency, µM (highest dose often 114 µM), without a hit: at the top dose activity change, negative = inhibition, most hits filed as inhibitors | AlphaScreen JMJD2A-Tudor / H3K4me3 peptide binding; further: on the % scale 0 is the no-effect control and ±100 the full control effect; nearly all actives have a fitted effect of over 50% in size
BAZ2B block = inhibitors of human BAZ2B bromodomain | Potency, µM (highest dose often 114 µM), without a hit: at the highest dose activity change, negative = inhibition, hits mostly inhibitors | Q9UIF8 | AlphaScreen BAZ2B-H3K14Ac peptide displacement | actives 4.4% (n = 360,000) | AID 504333; further: on the % scale 0 is the no-effect control and ±100 the full control effect; nearly all actives have a fitted effect of over 60% in size
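BAZ2B 50 nM plus b-H3(5-23)K14Ac 50 nM, PBS pH 7.4/0.01% Tween-20, 30 min RT; compound added (max 110 uM), 30 min RT; streptavidin donor/Ni-chelate acceptor beads 10 ug/mL final, 20 min dark; AlphaScreen read.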
HP1b binding inh = blocks HP1-beta chromodomain binding to methylated histone tails | P83916 | AlphaScreen HP1-beta / biotin-H3K9me3 peptide binding | Potency, µM (doses to about 114 µM), for inactives: at the highest dose activity change, negative = inhibition, most hits filed as inhibitors | actives 0.56% (n = 390,000); further: nearly all actives have a fitted effect of over 70% in size
Target sequence (P83916 whole entry, looked up): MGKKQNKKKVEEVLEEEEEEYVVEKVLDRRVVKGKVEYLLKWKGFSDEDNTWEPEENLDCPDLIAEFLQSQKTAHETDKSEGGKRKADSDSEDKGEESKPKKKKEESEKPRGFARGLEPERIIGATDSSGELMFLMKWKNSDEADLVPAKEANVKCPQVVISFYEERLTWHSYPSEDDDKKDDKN
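HP1-beta protein (50 nM final) preincubated 30 min at room temperature with biotinylated H3(1-18)K9me3 peptide (50 nM) in PBS pH 7.4, 0.01% Tween-20, then compound added for 30 min. AlphaScreen streptavidin donor/nickel chelate acceptor beads (10 ug/mL final), 30 min dark, luminescence read.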
* marks the source's active call; other numbers are inactive results; ? = inconclusive; · = not tested or not shown; [ ] = remark or other dose. An excerpt weighted towards active compounds, which were near 12% of everything screened. The call rests on the fitted dose curve; in most records, active means well fitted curve in the direction sought with a large enough effect; inconclusive means small, poorly fitted or top-dose-only effect, or another doubt; inactive means no such curve, though single readings can be large; an effect the other way counts as inactive or inconclusive. Potency means the concentration at half of the fitted maximal effect.

SMILES	Sfp inh	G9a block	JMJD2A Tudor	BAZ2B block	HP1b binding inh
COC(=O)C1=C(C)NC(C)=C(C(=O)OC)C1c1ccc(-c2cccc([N+](=O)[O-])c2)o1	-2%	79µM*	?	-26%	13%
Cc1cc(C)c[n+](-c2[nH]c(=O)sc2/C=N/NC([S-])=Nc2ccccc2)c1	-29%	35µM*	?	?	?
Cc1cccc(C)c1NC(=O)CNC(=O)c1cccc(S(=O)(=O)NCc2cccs2)c1	·	-44%[2.33 µM]	4%	-7%	23%
COc1ccc(C2C(C(=O)OCC(=O)N3CCCCC3)CCC(=O)N2c2ccc(OC)cc2)cc1 (configuration not stated)	6%	45µM*	2%	-11%	18%
O=C(Nc1ccc(F)cc1F)c1noc2c1CCC2	2%	?	79µM*	56µM*	?
NC(=O)C(=O)NN=C1C2CC3CC(C2)CC1C3	12%	45µM*	?	-35%	1%
CCOP(=O)(OCC)C(Nc1cccc([N+](=O)[O-])c1)c1ccc(N(C)C)cc1 (configuration not stated)	8%	?	50µM*	40µM*	?
COc1ccc(C)cc1NC(=O)C1CCN(S(=O)(=O)c2cc(Br)cc3c2N(C(C)=O)CC3)CC1	·	-31%[59 µM]	-25%	-33%	7%
CCc1ccc(C(=O)Nc2ccc3nn(-c4ccc(C)c(Cl)c4)nc3c2)cc1	·	-29%[59 µM]	0%	-11%	19%
CCOc1ccccc1NC(=O)c1csc(C)c1C	4%	35µM*	48%	20%	91%
COC(=O)CCn1cnc2onc(-c3cc(F)cc(F)c3)c2c1=O	·	9%[59 µM]	-6%	-1%	35%
CCC(C)(C)c1ccc(OCCCC[n+]2ccc(C)cc2)c(C(C)(C)CC)c1	40µM*	?	-30%	-18%	41%
COc1cccc(NC(=O)C2CCN(C(=O)N3CC(C)Oc4ccccc43)CC2)c1 (configuration not stated)	·	-7%[59 µM]	-12%	-10%	61%
Cc1cccc(NC(=O)CSC2=Nc3ccccc3C3=NC(CCC(=O)NCc4ccc(F)cc4)C(=O)N23)c1 (configuration not stated)	·	3%[59 µM]	-11%	3%	20%
COc1ccc2sc(-c3ccc(N(C)C)cc3)c(-c3cnc(OC)nc3)c2c1	·	-6%[0.501 µM]	?	?	18%
Cc1cc(CNC(=O)Cn2nc(C)c([N+](=O)[O-])c2C)c2ccccc2n1	16%	35µM*	-19%	-19%	35%
O=C(CSc1nc(-c2cccs2)nc2cc(=O)[nH]n12)Nc1ccccc1	·	17%[59 µM]	-24%	56µM*	32%
COc1ccc(C(=O)N2CCC(C(=O)N3CCN(c4ccccc4)CC3)CC2)cc1	·	·	-6%	·	22%
CCCC(=O)n1nc(-c2ccco2)nc1SCc1ccccc1	50µM*	22%	41%	87%	29%
COc1cc(N(Cc2ccccc2)Cc2ccccc2)c2ncn(C(C)C)c2c1	·	16%[2.33 µM]	?	?	10%
O=C(/C=C/c1cccc(Cl)c1Cl)OCC(=O)N1CCOCC1	·	-1%	-1%	5%	5%
NC(=S)N=Nc1c(O)[nH]c2c(Cl)cc(Cl)cc12	·	·	-34%	·	-22%
COc1cccc(-c2nn(-c3ccccc3)cc2C(=O)NCC(=O)O)c1	-9%	50µM*	-7%	10%	38%
Clc1ccccc1OCCCCN1CCCCC1	-21%	·	28µM*	?	?
CCOC(=O)c1ccc(C(=O)NNC(=O)C2C3C=CC(C3)C2C(=O)O)cc1 (configuration not stated)	50µM*	-5%[0.501 µM]	-13%	-5%	39%
SMILES	Sfp inh	G9a block	JMJD2A Tudor	BAZ2B block	HP1b binding inh
CCOC(=O)c1c(NC(C)=O)sc2c(OC)c(Br)ccc12	-11%	?	-9%	10%	30%
CCc1nc(NCc2cccnc2)c2oc3ccccc3c2n1	-1%	50µM*	-33%	-35%	23%
Cc1ccc(CNC(=O)Cn2ncc3c([nH]c4ccc(C)cc43)c2=O)cc1	·	-23%[59 µM]	-5%	9%[57.1 µM]	12%
Cc1cc(C)cc(NC(=O)Nc2nnc(N(C)C3CCCCC3)s2)c1	·	1%[59 µM]	-16%	-27%	25%
CC(=O)NC1=CC(=C[N+](=O)[O-])C=C1O	·	·	-12%	·	13%
COC(=O)c1ccc(OCC2c3cc(OC)c(OC)cc3CCN2C(=O)c2ccccc2F)cc1 (configuration not stated)	·	1%[59 µM]	-28%	-27%	21%
O=C(NCc1ccccc1)c1ccccc1C(=O)c1ncc[nH]1	?	13µM*	-2%	?	29%
CC(OC(=O)c1ccc(Cl)c(S(=O)(=O)N2CCOCC2)c1)C(=O)NC1CCCCC1C (configuration not stated)	8%	15%[0.501 µM]	3%	-19%	31%
Cc1cccc(-n2c(C)c(-c3ccccc3)[nH]c2=S)c1	3.5µM*	·	35µM*	?	?
O=C(NCc1ccc(Cl)cc1)c1cnccn1	13%	36%	15%	-8%	22%
COc1ccc(C(=O)NCc2nnc(SCC(=O)c3ccccc3)n2C)cc1OC	·	56µM*	-13%	7%	19%
Cc1nn(-c2ccccc2)c(Cl)c1/C=N/Nc1ccc(S(=O)(=O)Nc2ccccc2C(=O)O)cc1[N+](=O)[O-]	-21%	20µM*	50µM*	14µM*	?
Cc1ccc(C(=O)OCC(=O)NNC(=O)COc2ccc(Cl)cc2)c(O)c1	·	2%[12.7 µM]	-16%	6%	54%
CCCc1cc(=O)[nH]c(SCc2nc(-c3ccccc3)no2)n1	·	-16%[59 µM]	-6%	-3%	21%[57 µM]
O=C(NC(=S)N1CCN(c2ccc(O)cc2)CC1)c1cccs1	-13%	·	-27%	?	15%
CCOC(=O)C1CCCN(Cc2nc(N)nc(Nc3ccccc3)n2)C1 (configuration not stated)	-17%	0%[12.7 µM]	56µM*	35µM*	34%
O=C(CCn1c(=O)c2ccccc2n(CC(=O)Nc2cccc(F)c2)c1=O)NCCc1ccccc1	·	6%[59 µM]	2%	-1%	19%
CC1Cc2ccccc2N1C(=O)CNc1cccc(S(=O)(=O)N2CCCC2)c1 (configuration not stated)	2%	50µM*	6.3µM*	?	-22%
Cc1cc(C)c(NS(=O)(=O)c2ccccc2)c(C)c1	·	·	-1%	·	15%[57 µM]

Screens: PubChem BioAssay, National Center for Advancing Translational Sciences (NCATS)
